Experimental data as given in PubChem BioAssay (NCATS).
Records with an inconclusive call do not appear. Activity calls are given as the source filed them. Unless noted, the call rests on the fitted dose curve; in most records, active means well fitted curve in the direction sought with a large enough effect; inconclusive means small, poorly fitted or top-dose-only effect, or another doubt; inactive means no such curve, though single readings can be large; an effect the other way counts as inactive or inconclusive.

Experiments:
[1] = qHTS profiling of the MIPE4 collection as inhibitors of Plasmodium falciparum (3D7) proliferation (AID 743344; call rule not given here;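 further: scaled between DMSO vehicle wells and 0.29 µM artemisinin as full inhibition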); conditions: P. falciparum 3D7 in erythrocytes, SYBR Green DNA fluorescence, 72 h; at 28.5 µM unless noted
Summary of the method: (§1)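 Erythrocytes infected with P. falciparum (0.3% parasitemia, 2.5% hematocrit) incubated with compounds 72 h at 37 C, 5% CO2. Lysis with saponin/Triton buffer containing SYBR Green I, overnight at room temperature in the dark; DNA fluorescence (485/535 nm) normalised to 0.29 uM artemisinin and DMSO.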

[2] = qHTS profiling of the MIPE4 collection as inhibitors of Plasmodium falciparum (DD2) proliferation (AID 743345; call rule not given here); conditions: P. falciparum Dd2 in erythrocytes, SYBR Green DNA, 72 h; at 28.5 µM unless noted
Summary of the method: as §1

[3] = qHTS profiling of the MIPE4 collection as inhibitors of Plasmodium falciparum (DD2) proliferation (Rep 2) (AID 743346; call rule not given here); conditions: P. falciparum Dd2 in erythrocytes, SYBR Green DNA, 72 h; at 28.5 µM unless noted
Summary of the method: as §1

[4] = High-throughput drug toxicity screening in the BPDCN cell line Gen2.2 (AID 1224824; call rule not given here;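 further: cells exposed to compounds for 48 h before reading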); conditions: Gen2.2 BPDCN cells; at 45.8 µM (top of the series) unless noted
Summary of the method: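 Gen2.2, 500 cells/well, phenol red-free RPMI/10% FBS/Pen-Strep; 48 h cpd, 37 °C/5% CO2; CTG lum, 15 min RT. Norm: DMSO = 100%, bortezomib 9.2 uM final = 0%.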

[5] = High-throughput drug toxicity screening in the BPDCN cell line Cal-1 (AID 1224825; call rule not given here); conditions: Cal-1 BPDCN cell viability, qHTS; at 45.8 µM (top of the series) unless noted
Summary of the method: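 Exponentially growing Cal-1 cells, 500 per well in phenol red-free RPMI with 10% FBS, were exposed to compounds for 48 h at 37 °C, 5% CO2. Viability was read by CellTiter-Glo luminescence and normalised to DMSO (100%) and 9.2 uM bortezomib (0%).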

[6] = qHTS assay for measurement of the activity of small molecule inhibitors on Zika virus induced Caspase-3 activity in human iPSC derived neural progenitor cells (hNPCs) (AID 1224857); further: % of control where 0% means no effect; nearly all actives have a fitted effect of over 65% in size
Summary of the method: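 After overnight (16–20 h) culture at 350 cells/well, hNPCs get compound, then ZIKV 2 FFU/cell one hour later. Six hours on, Caspase-Glo 3/7 is added and luminescence measured.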

[7] = qHTS assay for measurement of the activity of small molecule inhibitors on Zika virus induced Caspase-3 activity in human astrocytoma cells (AID 1224859);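 further: plate controls were ZIKV-infected untreated cells for no effect and uninfected cells for full effect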
Summary of the method: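 Inhibition of Zika-induced caspase-3/7 activity: SNB-19 cells, 1 h compound pretreatment, ZIKV 2 FFU/cell for 6 h at 37 C, Caspase-Glo luminescence read-out.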

[8] = qHTS Screen of the MIPE 4.0 Collection Against Ewings Sarcoma (TC71) (AID 1259253); further: nearly all actives have a fitted effect of over 40% in size; further: potency means the concentration at half of the fitted maximal effect
Summary of the method: (§2)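 Measured: ATP luminescence (CellTiter-Glo) 10 min after reagent addition, following 48 h drug treatment. Relative luciferase units converted to percent activity, with no-cell wells as full and DMSO wells as zero inhibition.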

[9] = qHTS Screen of the MIPE 4.0 Collection Against Ewings Sarcoma (TC32) (AID 1259256); further: nearly all actives have a fitted effect of over 45% in size; further: potency means the concentration at half of the fitted maximal effect
Summary of the method: as §2

[10] = P-glycoprotein substrates identified in KB-8-5-11 adenocarcinoma cell line, qHTS therapeutic library screen (AID 1346987); further: nearly all actives have a fitted effect of over 65% in size
Summary of the method: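 Steps: plate 500 KB-8-5-11 cells/well in DMEM + 10% FCS (colchicine removed); pin compounds in dose-response; incubate 72 h, 37 degree C, 5% CO2; add CellTiter-Glo, 5 min; read luminescence.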

[11] = qHTS profiling of the MIPE4 collection as inhibitors of Plasmodium falciparum (HB3) proliferation (AID 743347; call rule not given here;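 further: plate controls were DMSO vehicle wells for no effect and artemisinin wells for full effect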); conditions: P. falciparum HB3 in erythrocytes, SYBR Green DNA, 72 h; at 28.5 µM unless noted
Summary of the method: as §1

[12] = qHTS Screen of the MIPE 4.0 Collection Against Ewings Sarcoma (EW8) (AID 1259255); further: nearly all actives have a fitted effect of over 35% in size; further: potency means the concentration at half of the fitted maximal effect;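 on viability: 100% = DMSO-treated cells and 0% = medium-only wells without cells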
Summary of the method: as §2

[13] = P-glycoprotein substrates identified in KB-3-1 adenocarcinoma cell line, qHTS therapeutic library screen (AID 1346986); further: nearly all actives have a fitted effect of over 60% in size;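 further: potency means the concentration at half of the fitted maximal effect; potency is for cytotoxicity meaning loss of cell viability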
Summary of the method: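 Resistance attributable to P-gp was assessed by comparing AC50 in KB-8-5-11 with parental KB-3-1 and by tariquidar reversal. Cells were exposed 72 h and viability read by CellTiter-Glo.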

[14] = Identifying Small Molecule Inhibitors of Pancreatic Cancer Stem Cells (SN12C, Adherent) (AID 1259358);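 further: potency means the concentration at half of the fitted maximal effect; cell survival measured after 48 h of compound exposure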
Summary of the method: (§3)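 After a 4 h attachment period, compounds were pinned into wells and cultures held 48 h under standard incubator conditions. Viability was then measured as CellTiter-Glo luminescence following 10 min at room temperature.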

[15] = Identifying Small Molecule Inhibitors of Pancreatic Cancer Stem Cells (A278, Adherent) (AID 1259361); further: nearly all actives have a fitted effect of over 35% in size
Summary of the method: as §3

[16] = qHTS assay to identify small molecule inhibitors of chordoma cells - UCH-2 (AID 1259356); further: on the % scale 0 is the no-effect control and ±100 the full control effect
[17] = Identifying Small Molecule Inhibitors of Pancreatic Cancer Stem Cells (Panc1, Adherent) (AID 1259362); conditions: Potency: viability; further: potency means the concentration at half of the fitted maximal effect
Summary of the method: as §3

SMILES	parasite growth, % of DMSO control [1] [%]	parasite growth remaining, % of DMSO control (lower = more inhibition) [2] [%]	parasite growth, % of control (lower = inhibition) [3] [%]	cell viability, % of control (lower = more cytotoxic) [4] [%]	viability (% of control) [5] [%]	Potency [6]	Potency [7]	Potency [8]	Potency [9]	Potency [10]	growth, % of control [11] [%]	Potency [12]	Potency [13]	Potency [14]	IC50 (viability decrease) [15]	outcome [16]	Potency [17]
COc1ccc(-n2c(C)c([N+](=O)[O-])c3ccc(O)cc32)cc1	80.7	78.7	45.7	46.7	96.3	inactive	inactive	16.6 µM (active)	26.4 µM (active)	inactive	–	–	–	–	–	–	–
CC(C)OC(=O)C(C)(C)Oc1ccc(C(=O)c2ccc(Cl)cc2)cc1	–	–	–	250	119	–	–	–	–	–	–	–	–	–	–	–	–
O=C(NCc1ccncc1)C12C[C@H]3C[C@@H](C1)CC(c1ccc(Cl)cc1)(C3)C2	20	–	26	16.2	11.3	inactive	inactive	26.4 µM (active)	–	inactive	42.3	–	–	–	–	–	–
CCCCCCCCCCCC1=C(O)C(=O)C=C(O)C1=O	54.7	63.9	16.4	52.7	15.1	inactive	inactive	–	23.5 µM (active)	inactive	27.2	inactive	inactive	–	–	–	–
COC(=O)N[C@H](C(=O)N1CCC[C@@H]1c1ncc(-c2ccc(-c3ccc(-c4cnc([C@@H]5CCCN5C(=O)[C@@H](NC(=O)OC)C(C)C)[nH]4)cc3)cc2)[nH]1)C(C)C	9.52	9.13	24.9	6.1	28.7	inactive	inactive	–	26.4 µM (active)	inactive	14.2	26.4 µM (active)	–	–	–	–	–
O=C(Nc1cccc(Br)c1)c1cccc(S(=O)(=O)N2CCCCCC2)c1	–	–	72.2	296	76	inactive	inactive	23.5 µM (active)	–	–	21.1	–	–	–	–	–	–
CC(=O)OC1C(C)OC(Oc2c(-c3ccc(O)cc3)oc3cc(O)cc(O)c3c2=O)C(O)C1OC(C)=O (stereo not given)	11.3	–	32.5	5.65	7.44	inactive	inactive	–	inactive	inactive	4.99	inactive	–	–	–	–	–
CO[C@@H](C(=O)N1Cc2[nH]nc(NC(=O)c3ccc(N4CCN(C)CC4)cc3)c2C1)c1ccccc1	6.06	12.3	10.5	134	6.89	inactive	inactive	–	0.0662 µM (active)	–	–	0.0935 µM (active)	1.3 µM (active)	743 nM (active)	0.0935 µM (active)	–	–
CC1(C)O[C@H]2C[C@@H]3[C@H]4CCC5=CC(=O)C=C[C@]5(C)[C@@]4(F)[C@@H](O)C[C@]3(C)[C@]2(C(=O)CO)O1	38.4	92.5	65.2	37.9	8.18	inactive	inactive	inactive	–	inactive	–	–	–	–	–	inactive	–
O=c1cc(N2CCOCC2)oc2c(-c3cccc4c3sc3ccccc34)cccc12	11.6	–	25.8	2.51	3.76	inactive	inactive	10.5 µM (active)	–	inactive	7.93	–	inactive	–	18.7 µM (active)	–	23.5 µM (active)
